Measured values from PubChem BioAssay AID2546 (National Center for Advancing Translational Sciences (NCATS), 2010).
Hit rate of the full screen: of about 310,000 compounds, about 11,000 (3.5%) were called active. Roughly 8% stayed inconclusive and do not appear here. This excerpt belongs to a sample that is enriched for actives. Values without a mark were called inactive. Calls follow the shape of the dose curve; as a rule, active = well fitted inhibition curve with a large enough effect; inconclusive = small, poorly fitted or top-dose-only effect, or effect the other way; inactive = flat fitted curve, though single readings scatter.

test: VP16 counterscreen qHTS for inhibitors of ROR gamma transcriptional activity; details: Drosophila S2 Gal4-VP16 UAS-luciferase, luminescence, 20 h; series mostly up to 53.6 µM; activity, negative = inhibition: at the top concentration;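 also: Gal4-VP16 expression switched on by copper sulfate through the metallothionein promoter; nearly all actives have a fitted effect of over 50% in size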
% is scaled to controls: 0 for no effect and ±100 for the full control effect; potency is read from the fitted curve at half-maximal effect.

Structure (SMILES) | activity, negative = inhibition [%] | Potency
Cc1cccc(C(=O)Nc2ccccc2N2CCN(c3ccc(F)cc3)CC2)c1 | -2.23 | 
Cn1c(=O)c2c(nc(NCc3ccccc3)n2CC(N)=O)n(C)c1=O | -1.04 | 
Clc1ccc(-c2cc(-c3ccccn3)on2)c(Cl)c1 |  | 7.08 µM (active)
O=c1c2ccccc2nc(N/N=C/c2ccccc2)n1O | -13.5 | 
COc1ccc(NC(=O)C/C(C)=N/NC(=O)c2cnccn2)cc1Cl | 21.2 | 
COc1cccc(-c2nc3n(n2)C(c2ccccc2Cl)C(C(N)=O)=C(C)N3)c1 (stereo unspecified) | -5.08 | 
Cc1ccccc1-c1n[nH]c(=S)n1/N=C/c1ccc(-c2ccccc2Br)o1 | -9.75 | 
CCN(CC)CCOc1ccc2c(c1)C(=NNC(=O)c1ccccn1)c1cc(OCCN(CC)CC)ccc1-2 |  | 10 µM (active)
COc1ccccc1NC(=O)N1CCCC1C(=O)NCc1cccs1 (stereo unspecified) | -4.32 | 
CCOC(=O)C1(CCOc2ccccc2)CCN(Cc2cc(OC)c(O)cc2Cl)CC1 | -6.99 | 
COc1cccc(Cn2cc(/C=N/NC(=O)c3cc(O)cc(O)c3)c3ccccc32)c1 | -2.82 | 
O=C(CCCn1c(=O)[nH]c2cc(Cl)ccc2c1=O)NCCN1CCN(c2ccccc2)CC1 | -16.5 | 
O=C(Nc1nnc(-c2ccco2)o1)c1ccc(S(=O)(=O)N2CCOCC2)cc1 |  | 5.62 µM (active)
CCOC(=O)c1c(C)[nH]c(C)c1S(=O)(=O)NCCCc1ccco1 | -3.08 | 
CC(=O)N1CCCc2cc(S(=O)(=O)N3CCCC(C(=O)NCc4ccc(Cl)cc4)C3)ccc21 (stereo unspecified) | -0.363 | 
CC(=O)c1cccc(OCc2cc(C(=O)NC(C)Cc3cccnc3)no2)c1 (stereo unspecified) | 16 | 
CCCCN=C1N/C(=C\c2ccco2)C(=O)N1c1ccccc1 | 12.7 | 
CCCC(=O)Nc1cccc(NC(=S)NC(=O)C(C)Oc2ccc(Cl)cc2Cl)c1 (stereo unspecified) |  | 2.82 µM (active)
Cc1ccc(C(C)C)cc1OCC(=O)Nc1ccccc1N1CCCC1 | -3.18 | 
O=C(O)c1ccc2c(=O)n3c(nc2c1)/C(=C/c1ccc(OC(F)F)cc1OC(F)F)CC3 | -2.9 | 
Fc1ccccc1CNC(=S)Nc1ccc(Cl)cc1 |  | 7.08 µM (active)
C=CCn1c(C23CC4CC(CC(C4)C2)C3)n[nH]c1=S |  | 2.51 µM (active)
Cc1[nH]n(-c2ccccc2)c(=O)c1N=Nc1ccccc1C(=O)N1CCCCC1 | 3.52 | 
COc1ccc(N(CC(=O)NCc2ccc(F)cc2)C(=O)CCC(=O)Nc2nccs2)cc1 | 1.53 | 
Cc1ccc(-c2csc(NNC(=O)c3ccccc3)n2)cc1 |  | 7.08 µM (active)
O=C(CN1C(=O)COc2ccc(Cl)cc21)Nc1ccc(N2CCOCC2)cc1 | -5.32 | 

Structure (SMILES) | activity, negative = inhibition [%] | Potency
O=C(CSc1ccc(-c2ccco2)nn1)Nc1cccc(F)c1 | -2.6 | 
O=c1[nH]c2cccnc2n1-c1ccc([N+](=O)[O-])cc1 | -8.8 | 
O=c1[nH]cccc1-c1nc2ccccc2n1Cc1ccc(Cl)cc1 | -21.2 | 
Cc1ccn(CC(=O)N2N=C(C(F)F)CC2(O)C(F)F)n1 (stereo unspecified) | 0.0819 | 
CCN(CC)S(=O)(=O)c1ccc(N2CCN(C)CC2)c(NC(=O)Nc2ccccc2F)c1 | -4.65 | 
Cn1c(CC(=O)Nc2ccc(F)cc2)nnc1SCC(=O)NC1CCCCC1 | 1.19 | 
Cc1cccc(C)c1N1C(=O)CN(Cc2ccccc2)C1=S | 4.97 | 
Cc1cc(C)nc(N/N=C/c2c(CO)cnc(C)c2O)n1 | -10.3 | 
CCc1ccc(Oc2coc3cc(O)ccc3c2=O)cc1 | -19.5 | 
COc1ccc(-c2csc(NC3OC(=O)c4ccccc43)n2)cc1 (stereo unspecified) | 9.71 | 
O=C(CO/N=C/c1ccccc1O)NNC(=O)c1ccccc1Cl |  | 14.1 µM (active)
CN(Cc1ccccc1)C(=O)CSc1nc2ccccc2[nH]1 | -4.72 | 
Cc1ccc(-n2ncc3c2CCCC3NC(=O)c2cnccn2)cc1C (stereo unspecified) | -18.1 | 
Cc1cc(F)ccc1NC(=S)NCCc1ccccc1 |  | 5.62 µM (active)
CCOC(=O)C1(Cc2cccc(OC)c2)CCCN(C(=O)CCSC)C1 (stereo unspecified) | -1 | 
CCOc1ccc(S(=O)(=O)N2CCC(C(=O)NCc3ccccn3)CC2)cc1Cl | 2.16 | 
O=C(CC(=O)Nc1ccc(Cl)c(Cl)c1)N/N=C/c1ccc(O)cc1 | -6.4 | 
O=C(CCNS(=O)(=O)c1cccs1)N1CCN(c2ccc(F)cc2)CC1 | -10.3 | 
Fc1ccc(/C=N/Nc2nc(-c3cccnc3)nc3ccccc23)cc1 | -21.5 | 
Cc1cc(C(=O)CSc2nc(N)cc(=O)[nH]2)c(C)n1-c1cccc(F)c1 |  | 17.8 µM (active)
Cn1c(SCC(=O)N2CCCC2)nnc1-c1ccc2c(c1)OCO2 | -12 | 
O=C(Nc1cccc(Cl)c1)Nc1nnc(-c2ccccc2)o1 | -17.2 | 
Cc1c(Cl)c([N+](=O)[O-])nn1CCCC(=O)Nc1cc(Cl)ccc1Cl | -0.0276 | 
CCOC(=O)/C(C#N)=C/c1ccc(N2CCCCC2)cc1 | -4.63 | 
COC(=O)CN1C(=O)C(C)(C)Oc2ccc(C(=O)Nc3cccc(OC)c3)cc21 | 3.12 | 
